In the library only some 9.9% were active in any assay of this set; here they are far more common.
Tau ThT inhib = tau fibrillization inhibition (ThT binding). P10636. recombinant tau K18 P301L, heparin-induced fibrillization, ThT fluorescence. Potency, µM (doses to about 57.4 µM), without a hit: top-dose activity, negative = inhibition, most hits filed as inhibitors. 270,000 compounds, 2.1% hits. AID 1460; also: nearly all actives have a fitted effect of over 55% in size
Target sequence (P10636 561-689 P618L limits assumed): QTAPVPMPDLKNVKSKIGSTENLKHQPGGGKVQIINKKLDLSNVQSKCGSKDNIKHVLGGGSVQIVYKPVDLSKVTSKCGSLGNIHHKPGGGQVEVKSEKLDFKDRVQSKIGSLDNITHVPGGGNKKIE
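Heparin-induced fibrillization of the P301L-mutant K18 repeat-domain fragment of human tau was followed by ThT binding in quantitative high-throughput format.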
Tau FP inhib = inhibitors of human tau fibril formation; P10636; K18 P301L tau heparin fibrillization, Alexa594 FP, 6 h; Potency, µM (highest dose often 57.7 µM), for the others: top-dose activity, negative = inhibition, hits mostly inhibitors; 280,000 compounds, 0.39% hits; AID 1468; also: nearly all actives have a fitted effect of over 55% in size
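Heparin (20 uM) drove fibril formation of recombinant tau K18 P301L, 15 uM unlabeled with 0.24 uM Alexa 594 label, for 6 hr at 37 C in 100 mM sodium acetate pH 7. Fluorescence polarization (555/632 nm) read 1 hr after 30 uM ThT.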
KDM4E inh = blocks human JMJD2E demethylase activity; 230,000 compounds, 1.6% hits; AID 2147; Potency, µM (doses to about 57.1 µM), without a hit: at the highest dose activity change, negative = inhibition, hits mostly inhibitors; JMJD2E catalytic domain, FDH-coupled NADH fluorescence (FDH is formaldehyde dehydrogenase); B2RXH2; active = well fitted inhibition curve with a large enough effect, not every such curve was filed as active; inconclusive = small, poorly fitted or top-dose-only effect, or another doubt; inactive = no such curve, though single readings can be large or run the other way;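 also: 0% = wells with enzyme and -100% = buffer wells without enzyme; nearly all actives have a fitted effect of over 50% in size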
Tau fluor counter = counter-screen for tau fibril formation inhibitors; 280,000 compounds, 0.93% hits; Potency, µM (doses to about 57.7 µM), without a hit: at the highest dose activity change, negative = decrease; tau K18 P301L (four-repeat tau fragment) Alexa594 fluorescence, heparin fibrillization; also: nearly all actives have a fitted effect of over 55% in size
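Human K18 P301L tau (15 uM unlabeled plus 0.24 uM Alexa 594-labeled, final) in 100 mM sodium acetate pH 7 was mixed with compound and 20 uM heparin and incubated 6 hr at 37 C.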
HPGD inh = blocks human HPGD enzyme activity; P15428; purified HPGD, NADH fluorescence kinetic, PGE2 substrate; Potency, µM, without a hit: at the highest dose activity change, negative = inhibition, most hits filed as inhibitors; 150,000 compounds, 4.3% hits; AID 894; active = well fitted inhibition curve with a large enough effect, not every such curve was filed as active; inconclusive = small, poorly fitted or top-dose-only effect, or another doubt; inactive = no such curve, though single readings can be large or run the other way
Target sequence (P15428 whole entry, looked up): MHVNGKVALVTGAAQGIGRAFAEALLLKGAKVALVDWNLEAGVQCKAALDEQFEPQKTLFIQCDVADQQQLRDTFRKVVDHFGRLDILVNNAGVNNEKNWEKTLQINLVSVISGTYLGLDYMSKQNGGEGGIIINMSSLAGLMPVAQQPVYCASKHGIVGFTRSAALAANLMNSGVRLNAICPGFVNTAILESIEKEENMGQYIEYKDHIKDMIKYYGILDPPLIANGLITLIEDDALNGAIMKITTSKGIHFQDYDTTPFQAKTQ
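20 nM HPGD preincubated 15 min at room temperature with compound in 50 mM Tris-HCl pH 8, 0.01% Tween 20. Started with 1 mM NAD+ and 30 uM prostaglandin E2; NADH fluorescence (360/450 nm) read 5 times over 30-s intervals, last minus first.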
ALDH1A1 inh = inhibitors of human aldehyde dehydrogenase 1A1; P00352; Purified ALDH1A1, NADH fluorescence, propionaldehyde substrate; Potency, µM (titrated, usually from 75.3 µM), for the others: at the top dose activity, negative = inhibition, usual class: inhibitors; 220,000 compounds, 7.3% hits; active = well fitted inhibition curve with a large enough effect, not every such curve was filed as active; inconclusive = small, poorly fitted or top-dose-only effect, or another doubt; inactive = no such curve, though single readings can be large or run the other way;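 also: plate controls were no enzyme wells and a reference inhibitor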
Active calls of the source: *; u = inconclusive; x = no result shown; [ ] = dose if it differs, or a comment. Unless noted, calls follow the shape of the dose curve; as a rule, active = well fitted curve in the direction sought with a large enough effect; inconclusive = small, poorly fitted or top-dose-only effect, or another doubt; inactive = no such curve, though single readings can be large; an effect the other way counts as inactive or inconclusive. Unless noted, % is scaled to controls: 0 for no effect and ±100 for the full control effect; potency is read from the fitted curve at half-maximal effect.

SMILES	Tau ThT inhib	Tau FP inhib	KDM4E inh	Tau fluor counter	HPGD inh	ALDH1A1 inh
COc1ccc(N/N=C(\C#N)C(=N)N2CCCCC2)cc1	u	9%	-3%	-20%	x	x
O=c1c(Cc2ccc(Cl)cc2)c(O)ccn1Cc1cccs1	-4%	-2%	2%	-11%	x	-3%
CCCc1nc2oc3c(NCCOCCO)ncnc3c2c2c1COC(C)(C)C2	0%	-2%	u	-7%	u	u
Oc1cccc(-c2nc(-c3cccs3)c(-c3cccs3)[nH]2)c1	16µM*	u	x	13µM*[quencher]	x	x
CCOC(=O)c1c(-c2ccc(F)cc2)csc1NC(=O)CCN1CCOCC1	-16%	-8%	25µM*	-11%	x	u
CSc1nc2c(c(=O)[nH]1)C(c1cccc(Br)c1)CC(=O)N2 (stereo not given)	2%	10%	-11%	3%	x	0%
CN(C)c1ccc(CNC(=O)CN2C(=O)C3CCCCN3c3ccc(C(=O)N4CCCC4)cc32)cc1 (stereo not given)	-9%	-3%	x	-5%	x	x
Cc1cccc(N=C2NC(=O)/C(=C/C=C/c3ccco3)S2)c1C	16µM*	u	3%	u	7.9µM*	2.8µM*
Cc1c(C(=O)N2CCCC2)nnn1-c1nonc1N	-4%	-10%	1%	-3%	-30%	25µM*
O=C(O)c1cccc(-n2cccc2C=C2C(=O)c3ccccc3C2=O)c1	u	3%	-11%	-25%	x	u
COc1ccc(S(=O)(=O)N2CCCC2C(=O)n2nc(C)cc2C)cc1 (stereo not given)	5%	-6%	-2%	-3%	x	12%
COc1ccc(OC)c(N(CC(=O)Nc2cccnc2)S(C)(=O)=O)c1	-14%	-2%	-1%	-8%	-2%	5%
CN(c1ccccc1)S(=O)(=O)c1nnc(NC(=O)c2ccccc2)s1	u	-1%	x	-10%	x	x
Cc1cc(C=C2C(=O)c3ccccc3C2=O)c(C)n1-c1ccc(C(=O)O)cc1	14µM*	-2%	-2%	0%	x	5.6µM*
COc1ccccc1NS(=O)(=O)c1cc(NC(=O)Nc2cccc(C)c2)ccc1N1CCCCC1	u	28µM*	-8%	u	u	u
CCC1CN(C(=O)N2CCC(C(=O)NCc3ccccc3F)CC2)c2ccccc2O1 (stereo not given)	5%	-3%	x	-11%	x	x
CC(OC(=O)CCCSc1nc2ccccc2s1)C(=O)NC(N)=O (stereo not given)	0%	6%	-8%	7%	x	-1%
CCCCN1C(=O)C(O)(CC(=O)c2ccccc2OC)c2ccccc21 (stereo not given)	-13%	-9%	0%	-17%	-6%	8.9µM*
CC1CCCN(CCOc2ccc(Br)cc2)C1 (stereo not given)	9%	0%	u	-2%	-4%	-15%
COc1ccc(N2C(=O)/C(=C\c3ccco3)N=C2SCC(=O)NC(C)C)cc1Cl	u	u	-25%	-26%	-19%	1%
NNC(=O)CNC(=O)CNS(=O)(=O)c1ccccc1	0%	1%	31%	8%	x	9%
Cc1cnc(C(=O)Nc2cccc(-c3nnc4n3CCCCC4)c2)cn1	0%	6%	14%	3%	13µM*	-1%
Cc1cccc(NC(=S)NCc2ccco2)c1C	4%	-2%	6%	1%	-12%	u
CCCCNC(=O)CNC(=S)N(Cc1ccccc1F)C1CCCCC1	-8%	5%	0%	-8%	x	22µM*

Assay outcomes from PubChem.
